Assay results from PubChem BioAssay (NCI).
The panel holds about 79,000 compounds, 15% with a hit somewhere; the sample as a whole holds those more often. Calls of active or inactive are those of the source. Rule as the data show it: active = growth inhibition above about 70%; inactive = the rest.

Assays:
[1] = NCI Yeast Anticancer Drug Screen. Data for the rad50 strain (AID 155);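 also: 0% = growth of vehicle-only cultures of the same strain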; conditions: S. cerevisiae rad50 strain growth inhibition; at 50.0 µM; stronger effect = higher value
Procedure, shortened: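 Compounds were tested on a yeast strain with an engineered DNA damage repair alteration; the reported value is growth inhibition normalised to vehicle treatment.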

[2] = NCI Yeast Anticancer Drug Screen. Data for the mec2-1 strain (AID 157); conditions: S. cerevisiae mec2-1 strain, at 50.0 µM, stronger effect = higher value
Procedure, shortened: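 Growth inhibition is read against vehicle-treated controls after compound exposure of the mec2-1 yeast strain, which is defective in DNA damage repair or cell cycle control.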

[3] = NCI Yeast Anticancer Drug Screen. Data for the sgs1 mgt1 strain (AID 161);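 also: 0% = growth of cultures given vehicle only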; conditions: S. cerevisiae sgs1 mgt1 strain, at 50.0 µM, stronger effect = higher value
Procedure, shortened: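 Growth of a repair-deficient yeast mutant was monitored after compound treatment and expressed as inhibition relative to vehicle-treated cultures.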

[4] = NCI Yeast Anticancer Drug Screen. Data for the cln2 rad14 strain (AID 165);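 also: 0% = growth equal to vehicle treated cultures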; conditions: S. cerevisiae cln2 rad14 strain, at 50.0 µM, stronger effect = higher value
Procedure, shortened: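 Growth inhibition, relative to vehicle-treated controls, is the read-out. The test organism is a yeast strain with defined genetic alterations, cln2 rad14.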

[5] = NCI Yeast Anticancer Drug Screen. Data for the bub3 strain (AID 167); conditions: S. cerevisiae bub3 mutant strain, at 50.0 µM, stronger effect = higher value
Procedure, shortened: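 Growth of a checkpoint-deficient yeast mutant is measured after compound exposure. Values represent inhibition relative to vehicle.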

[6] = NCI Yeast Anticancer Drug Screen. Data for the mlh1 rad18 strain (AID 175); conditions: S. cerevisiae mlh1 rad18 strain growth inhibition; at 50.0 µM; stronger effect = higher value
Procedure, shortened: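 Cells of a genetically altered yeast strain, deficient in DNA damage repair, were treated with compound. Their growth was then compared with that of vehicle-treated cultures to give inhibition.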

Measured: growth inhibition

COc1c2occc2c(CC(O)C(C)(C)O)c2ccc(=O)oc12 (stereo unspecified)
inactive: [1] 13.4% | [2] -20.7% | [3] 14.8% | [4] -6.75% | [5] -3.75% | [6] -13.2%

Cc1cc2oc3c(c2c(=O)[nH]1)C(=O)c1ccccc1C3=O
inactive: [1] -6.55% | [2] -1.3% | [3] -8% | [4] -17.4% | [5] -21.8% | [6] -5.85%

CCN(CC)Cc1cc(Nc2c3ccc([N+](=O)[O-])cc3nc3ccc(OC)cc23)ccc1O
inactive: [2] 60.4% | [3] 56% | [4] 54.5% | [5] 53.9% | [6] 65.3%
active: [1] 83.3%

NC(=O)c1cc2ccccc2[n+](Cc2ccc(F)cc2)c1
inactive: [1] -0.2% | [2] 0.4% | [3] 6.45% | [4] -49.1% | [5] 4.9% | [6] -6.95%

Nc1ncnc2c1ncn2CCC(COCc1ccccc1)COCc1ccccc1
inactive: [1] 40.8% | [2] 0.4% | [3] 50.8% | [4] -10% | [5] 4.6% | [6] 11.7%

CC(=O)c1ccccc1C(=O)O
inactive: [1] 6.05% | [2] 7.45% | [3] -6.65% | [4] 7.6% | [5] 6.25% | [6] -9.55%

Oc1c(Cl)cc(Cl)cc1C=Nc1ccc2c(ccc3c4ccccc4ccc23)c1
inactive: [1] 7.95% | [2] 2.4% | [3] -2.4% | [4] -41.4% | [5] 6.55% | [6] 15.1%

CCN(CC)CC1CO1 (stereo unspecified)
inactive: [1] -8.15% | [2] -12.1% | [3] 3.35% | [4] -3.5% | [5] -11.7% | [6] 9.2%

C=C(C)CC(O)CCCCC (stereo unspecified)
inactive: [1] 15.1% | [2] -5.85% | [3] 19.7% | [4] -33.9% | [5] 17.3% | [6] -13.3%

CC(C)(Cc1ccccc1)C(=C=C=C=C(c1ccccc1)C(C)(C)Cc1ccccc1)c1ccccc1
inactive: [1] -14.8% | [2] -3.7% | [3] -32.2% | [4] 5.9% | [5] 2.95% | [6] -15.7%

CCn1ncc2c1nc(-c1ccccc1)c[n+]2[O-]
inactive: [1] 17.1% | [2] 4% | [3] -34.5% | [4] -12.4% | [5] -44.9% | [6] -52%

CC(=O)CCCC(CC(C)O)[Si](C)(C)C (stereo unspecified)
inactive: [1] -43.6% | [2] -19.4% | [3] -1.05% | [4] -14.2% | [5] -8.45% | [6] -23.6%

CC(=O)OC1C(=O)OCC23CCC(C)=CC2OC2CC(OC(=O)/C=C/C=C/C(=O)OCCC1C)C3(C)C21CO1 (stereo unspecified)
inactive: [1] -35.5% | [2] -4.45% | [3] -31.3% | [4] -4.4% | [5] -22.6% | [6] -19.6%

CCOC(=O)c1[nH]n(-c2ccccc2)c(=O)c1/C=N/C(N)=S
inactive: [1] 2% | [2] -1.95% | [3] -15.8% | [4] 14.1% | [5] 17.8% | [6] 8.45%

COC(=O)OC(C#N)c1cccc([N+](=O)[O-])c1 (stereo unspecified)
inactive: [1] 15.8% | [2] 8.8% | [3] 6.2% | [4] -13.7% | [5] -3.9% | [6] 9%

CC(=O)OCCC(OC(C)=O)c1ccccn1 (stereo unspecified)
inactive: [1] -13.9% | [2] -13.1% | [3] -9.1% | [4] -2.95% | [5] 3.95% | [6] -18.6%

Cc1ccc(C(=S)NC(=O)Nc2ccccc2)cc1
inactive: [1] -7.1% | [2] 9.45% | [3] -17.8% | [4] -20.9% | [5] 45.8% | [6] 1.45%

CCCCCNC(=O)c1csc(-c2csc(CCNC(C)=O)n2)n1
inactive: [1] -18.9% | [2] 4.85% | [3] 4.7% | [4] -26.1% | [5] 16.1% | [6] 3.8%

O=C(Nc1ccc(S(=O)(=O)NC2CCCCC2)cc1)OC(c1ccccc1)c1ccccc1
inactive: [1] 21.6% | [2] -0.75% | [3] 18.2% | [4] 13.8% | [5] -6.15% | [6] 1.45%

COc1cc([N+](=O)[O-])c2nccc(C)c2c1
inactive: [1] 13.1% | [2] 6.1% | [3] -0.6% | [4] -5.05% | [5] -5.1% | [6] 18.6%

CCOC(=O)c1c(N)sc2c1C(C(=O)OCC)CCC2 (stereo unspecified)
inactive: [1] -28.3% | [2] -10.7% | [3] 3.95% | [4] -24.1% | [5] 19.4% | [6] -11.7%

c1ccc2c(c1)CC1c3ccccc3CC21 (stereo unspecified)
inactive: [1] -1.2% | [2] -7% | [3] -1.95% | [4] -28.4% | [5] 0.75% | [6] -2.35%

c1ccc(-c2c3ccccc3c(-c3ccccc3)c3ccccc23)cc1
inactive: [1] 6.2% | [2] 5.95% | [3] 6.7% | [4] -3.75% | [5] 2.4% | [6] 19.7%

CCCCCCCC[N+]1([O-])CC[N+](C)([O-])CC1 (stereo unspecified)
inactive: [1] 3.9% | [2] 4.1% | [3] -2.25% | [4] -21.5% | [5] -8.3% | [6] 2.55%

CN(c1ccccc1)S(=O)(=O)c1ccc([N+](=O)[O-])cc1
inactive: [1] -13.4% | [2] -52.7% | [3] 6.75% | [4] -7.1% | [5] 21.8% | [6] -5.45%

O=C1/C(=C/c2ccc(F)cc2)CC/C1=C\c1ccc(F)cc1
inactive: [1] -10.5% | [2] -12.1% | [3] -2.85% | [4] -2.55% | [5] -13.8% | [6] -9.3%

C[n+]1cccc(NC(=O)COc2ccc(Cl)c(Cl)c2)c1
inactive: [1] 15.3% | [2] 3.95% | [3] -5.4% | [4] -18% | [5] -1.75% | [6] 21.5%

O=C(Sc1ccccn1)c1ccccc1
inactive: [1] 4.15% | [2] -14.3% | [3] -18.4% | [4] -8.05% | [5] -21.6% | [6] -37.1%

C=CCOC(=O)/C=C\c1ccccc1OC
inactive: [1] 23.9% | [2] 6.45% | [3] 16.6% | [4] -39.9% | [5] 14.8% | [6] -3.3%

Cc1ccccc1-c1nnc(-c2ccc3ccccc3c2)o1
inactive: [1] 7.3% | [2] -4.25% | [3] -4.65% | [4] -36.5% | [5] 1.05% | [6] -1.05%

COc1ccc(/C=N/Nc2ccc(S(=O)(=O)O)cc2)cc1
inactive: [1] 5.45% | [2] -12.6% | [3] -18.7% | [4] -6.45% | [5] -21.2% | [6] 13.2%

COc1ccc(-c2cc3cc(OC)c(OC)cc3c[n+]2C)cc1OC
inactive: [1] 28.3% | [2] 5.4% | [3] 5.6% | [4] 16.1% | [5] -2.3% | [6] -0.55%

COC(=O)C1=C(C(=O)OC)C(=Nc2ccccc2)c2ccccc2C1=O
inactive: [1] 46.8% | [2] 35.3% | [4] 8.2% | [5] 51.4%
active: [3] 74.2% | [6] 90.6%

CCOC(=O)c1sc(N)nc1O
inactive: [1] -5.5% | [2] -0.3% | [3] -3.75% | [4] 5.85% | [5] 6.25% | [6] -8.8%

CSC(C(=O)O)c1cc(-c2c(Cl)cccc2Cl)no1 (stereo unspecified)
inactive: [1] -1.95% | [2] 23.8% | [3] 29% | [4] 8.85% | [5] 24.4% | [6] 22.9%

C1CC[N+]2(CC1)CCCCC2
inactive: [1] 0.1% | [2] 9.4% | [3] -0.55% | [4] 14.2% | [5] 23.1% | [6] -0.45%

COc1cc(/C=C2\C=Cc3ccccc32)ccc1N(C)C
inactive: [1] 5.45% | [2] -13.2% | [3] -6.85% | [4] -54.4% | [5] 3.8% | [6] -15.5%

CCCCCCOC(=O)C(C)(O)C(Cl)c1ccccc1 (stereo unspecified)
inactive: [1] 3.95% | [2] -0.45% | [3] -5.4% | [4] 3.9% | [5] 9.3% | [6] -10.2%

C=C(C)CN(CC(=C)C)C(C)=O
inactive: [1] 5.7% | [2] -17.7% | [3] -15.4% | [4] -6.15% | [5] -16.3% | [6] -5.85%

CC1CCC(C(C)(C)O)CC1O (stereo unspecified)
inactive: [1] -12.9% | [2] 2.05% | [3] 0.9% | [4] -9.05% | [5] -16.8% | [6] -7.55%

CCC[CH2][Ge]([CH2]CCC)([CH2]CCC)[n]1ccc2ccccc21
inactive: [1] 24% | [2] 31.2% | [3] 47% | [4] 20.3% | [5] 45.9% | [6] 44.7%
